Results reported in PubChem BioAssay (NCATS).
For part of these data: Potency and affinity values are given separately. Calls of active or inactive are those of the source.

Tests used:
[1] = Ebola virus entry assay, green fluorescence channel
[2] = Ebola virus entry assay, ratio channel readout
[3] = Ebola virus entry assay, ratio channel
[4] = Ebola virus entry assay, green channel fluorescence
[5] = Ebola virus entry assay, blue channel fluorescence
[6] = Ebola virus entry assay, reporter ratio channel
[7] = Ebola virus entry assay, blue channel (ratio component)
[8] = Ebola virus entry cell assay, ratio channel
[9] = Ebola virus entry reporter assay, green channel fluorescence
[10] = Ebola virus entry assay, blue channel fluorescence; remark: listed apart in the source
[11] = AC50: Channel type: primary unless noted, outcome: Channel type: primary unless noted

Measured: AC50

CCC(C(N)=O)N1CCCC1=O (stereo not drawn)
inactive: [1] | [2] | [3] | [4] | [5] | [6]; [11] | [7] | [8]

Nc1ccn([C@@H]2O[C@H](CO)[C@@H](O)C2(F)F)c(=O)n1
inactive: [1] | [2] | [3] | [4] | [5] | [6]; [11] | [7] | [8]

CN(C)[C@@H]1C(=O)C(C(N)=O)=C(O)[C@@]2(O)C(=O)C3=C(O)c4c(O)cccc4[C@@](C)(O)[C@H]3C[C@@H]12
active: [6]; [11] 31.6 µM
inactive: [1] | [2] | [3] | [5] | [8]

Cc1ncc([N+](=O)[O-])n1CCO
inactive: [1] | [2] | [3] | [4] | [6]; [11] | [9] | [8]

CC(C)C1CCC(C(=O)N[C@H](Cc2ccccc2)C(=O)O)CC1 (stereo partly drawn)
inactive: [1] | [2] | [3] | [4] | [5] | [6]; [11] | [7] | [8]

CN(C)C(=N)N=C(N)N
inactive: [1] | [2] | [3] | [4] | [5] | [6]; [11] | [7] | [8]

COC(=O)C1=C(C)NC(C)=C(C(=O)OC(C)C)C1c1cccc2nonc12 (stereo not drawn)
inactive: [1] | [2] | [3] | [4] | [5] | [6]; [11] | [7] | [9] | [8]

O=C(O)c1cn(C2CC2)c2cc(N3CCNCC3)c(F)cc2c1=O
inactive: [1] | [2] | [4] | [5] | [6]; [11] | [7] | [9] | [8]

CCOC(=O)[C@H](CCc1ccccc1)N[C@@H](C)C(=O)N1Cc2ccccc2C[C@H]1C(=O)O
inactive: [1] | [2] | [3] | [4] | [5] | [6]; [11] | [7] | [9] | [8]

NCC1(CC(=O)O)CCCCC1
inactive: [1] | [2] | [3] | [4] | [5] | [6]; [11] | [7] | [8]

N=c1nc(N2CCCCC2)cc(N)n1O
inactive: [1] | [2] | [4] | [5] | [6]; [11] | [7] | [9] | [8]

Cc1ccc(S(=O)(=O)NC(=O)NN2CCCCCC2)cc1
inactive: [1] | [2] | [3] | [4] | [6]; [11] | [7] | [8]

O=C(O)c1ccc(-n2nc(-c3ccccc3O)nc2-c2ccccc2O)cc1
inactive: [1] | [2] | [10] | [5] | [6]; [11] | [9] | [8]

CCOC(=O)N1CCC(=C2c3ccc(Cl)cc3CCc3cccnc32)CC1
active: [3] 6.31 µM | [6]; [11] 6.31 µM
inactive: [1] | [2] | [8]

O=C1NC(c2ccccc2)(c2ccccc2)C(=O)N1COP(=O)(O)O
inactive: [1] | [2] | [3] | [4] | [5] | [6]; [11] | [7] | [9] | [8]

CC1(C)S[C@@H]2[C@H](NC(=O)[C@H](N)c3ccccc3)C(=O)N2[C@H]1C(=O)O
inactive: [1] | [2] | [3] | [4] | [5] | [6]; [11] | [7] | [9] | [8]

O=C1OCCN1/N=C/c1ccc([N+](=O)[O-])o1
inactive: [1] | [2] | [3] | [4] | [5] | [6]; [11] | [7] | [9] | [8]

CCCCc1ncc(/C=C(\Cc2cccs2)C(=O)O)n1Cc1ccc(C(=O)O)cc1
inactive: [1] | [2] | [3] | [4] | [5] | [6]; [11] | [7] | [9] | [8]

CN(N=O)C(=O)N[C@@H]1[C@@H](O)[C@H](O)[C@@H](CO)O[C@@H]1O
inactive: [1] | [2] | [3] | [4] | [5] | [6]; [11] | [7] | [9] | [8]

CC(C)(C#N)c1cc(Cn2cncn2)cc(C(C)(C)C#N)c1
inactive: [1] | [2] | [3] | [4] | [5] | [6]; [11] | [7] | [9] | [8]

CC(=O)O[C@]1(C(C)=O)CC[C@H]2[C@@H]3C=C(Cl)C4=CC(=O)[C@@H]5C[C@@H]5[C@]4(C)[C@H]3CC[C@@]21C
active: [3] 3.55 µM | [6]; [11] 3.55 µM
inactive: [1] | [2] | [7] | [8]

Nc1nc2c(ncn2COCCO)c(=O)[nH]1
inactive: [1] | [2] | [3] | [4] | [5] | [6]; [11] | [7] | [8]

N[C@@H]1C[C@H]1c1ccccc1
inactive: [1] | [2] | [3] | [4] | [5] | [6]; [11] | [7] | [9] | [8]

Cc1cccc(C)c1OCC(C)N (stereo not drawn)
inactive: [1] | [2] | [3] | [4] | [6]; [11] | [7] | [8]

C[C@]12CC[C@@H]3c4ccc(O)cc4C[C@@H](CCCCCCCCCS(=O)CCCC(F)(F)C(F)(F)F)[C@H]3[C@@H]1CC[C@@H]2O (stereo partly drawn)
active: [8] 2 µM
inactive: [1] | [2] | [3] | [6]; Channel type: confirmation | [6]; Channel type: primary | [7]

C=C1CC[C@@]2(O)[C@H]3Cc4ccc(O)c5c4[C@@]2(CCN3CC2CC2)[C@H]1O5
inactive: [1] | [2] | [3] | [4] | [5] | [6]; [11] | [7] | [9] | [8]

CN1C(=O)CC(C)(c2ccccc2)C1=O (stereo not drawn)
inactive: [1] | [2] | [10] | [5] | [6]; [11] | [7] | [9] | [8]

Cc1ccccc1N1C(=O)c2cc(S(N)(=O)=O)c(Cl)cc2NC1C (stereo not drawn)
inactive: [1] | [2] | [3] | [4] | [5] | [6]; [11] | [7] | [8]

CC(S)C(=O)NCC(=O)O (stereo not drawn)
inactive: [1] | [2] | [5] | [6]; [11] | [7] | [8]

C#CCN(C)[C@H](C)Cc1ccccc1
inactive: [1] | [2] | [4] | [5] | [6]; [11] | [7] | [9] | [8]

CN(C)CCc1c[nH]c2ccc(C[C@H]3COC(=O)N3)cc12
inactive: [1] | [2] | [4] | [5] | [6]; [11] | [7] | [8]

Nc1[nH]c(=O)ncc1F
inactive: [1] | [2] | [4] | [5] | [6]; [11] | [7] | [9] | [8]

O=C(O)CCCc1ccccc1
inactive: [1] | [2] | [4] | [5] | [6]; [11] | [7] | [9] | [8]

NS(=O)(=O)c1cc2c(cc1Cl)NC=NS2(=O)=O
inactive: [1] | [10] | [4] | [5] | [6]; [11] | [7] | [8]

CN(CCOc1ccc(CC2SC(=O)NC2=O)cc1)c1ccccn1 (stereo not drawn)
inactive: [1] | [2] | [4] | [5] | [6]; [11] | [7] | [8]
